# Results as given in PubChem BioAssay (Tox21).
# Records with an inconclusive call do not appear. Values without a mark were called inactive. Activity calls are given as the source filed them. Calls come from the whole dose curve; as a rule, active = well fitted cell-killing curve with a large enough effect in the repeat runs; inconclusive = weak or mixed curves, or effect the other way; inactive = flat fitted curve, though single readings scatter.
# Assay: cAMP Responsive Elements (CRE) small molecule agonists, cell-based qHTS assay: qHTS cell viability counter screen (AID 2060914);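 note: viability read after 3 h of compound exposure; nearly all actives have a fitted effect of over 50% in size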
# Details: CRE-bla HEK293T viability, CellTiter-Glo luminescence, 5 h; series mostly up to 92.4 µM; activity change, negative = cytotoxicity: at the top concentration
# Source text: National Center for Advancing Translational Sciences [NCATS]
# Division of Preclinical Innovation [DPI]
# U.S. Environmental Protection Agency [EPA]
# National Institutes of Environmental Health Sciences [NIEHS]
# National Toxicology Program [NTP]
# U.S. Food and Drug Administration [FDA]
# CREB (cyclic-AMP Responsive Element Binding Protein) is a cellular transcription factor. It binds to certain DNA sequences called cAMP Responsive Elements (CRE) and regulates the transcription of the genes. […] This cell line can be used to find agonists/antagonists of the cyclic AMP signaling pathway. The activation of the report gene under culture conditions can be detected by fluorescence intensity. This cell line has been used to screen the Tox21 10K compound library to identify agonists that induce oxidative stress. The cytotoxicity of the Tox21 compound library against the CRE-bla cell line was tested in parallel by measuring the cell viability using CellTiter-Glo assay (Promega, Madison, WI) in the same wells.
# Tox21 Assay Protocol Summary:
# CRE-bla Hek 293T cells were suspended in assay medium (DMEM containing 10% dialyzed FBS, 0.1 mM NEAA, 1 mM sodium pyruvate and 25 mM HEPES) and dispensed at 2,000 cells/5 uL /well into 1536-well black wall/clear bottom plates using a Multidrop Combi (ThermoFisher Scientific, Waltham, MA) dispenser. After the assay plates were incubated at 37 C/5% CO2 for 18 hrs, 23 nL of compounds dissolved in DMSO, positive controls or DMSO only was transferred to the assay plate by a pintool workstation (Kalypsys, San Diego, CA). After the plates were incubated at 37 C/5% CO2 for 3 hrs, 1 uL of LiveBLAzer B/G FRET substrate (Invitrogen, Carlsbad, CA) was added to each well using Bioraptr Flying Reagent Dispenser (FRD, Aurora Discovery, San Diego, CA). The plates were incubated at room temperature for 2 h, then fluorescence intensities were measured using an Envision plate reader (PerkinElmer, Shelton, CT) at Excitation 405nm, Emission 460nm and 530nm. The % activity was determined from the ratio of 460nm/530nm. For cell viability readout that measures cytotoxicity, 4 uL /well of CellTiter-Glo reagent was added into the assay plates using Bioraptr FRD. After 30 min incubation at room temperature, the luminescence intensity in the assay plates was measured using a ViewLux (PerkinElmer, Shelton, CT) plate reader.
# % is set by controls: 0 for no effect and ±100 for the full control effect; potency is the fitted concentration of half-maximal effect.
SMILES,"activity change, negative = cytotoxicity",Potency
O=C1NC(=O)C2CC=CCC12 (stereo not given),-6.32%,–
COS(C)(=O)=O,-1.07%,–
CCC(C)C(C)=O (stereo not given),9.79%,–
O=S(=O)(O)c1cc(I)c(O)c2ncccc12,2.91% [at 42.5 µM],–
CCCC(=O)OCC,2.42%,–
Cc1ncsc1CCO,-7.98%,–
COCC(O)CO (stereo not given),-19.8%,–
O=C1CCCCCCCCCCCN1,–,inactive
CC(C)(C)c1csc(-c2cc3cc(OCc4ccccc4CC(=O)O)ccc3o2)n1,-19.7%,–
CNCCO,2.13%,–
CCCCC/C=C\C/C=C\CCCCCCCC(=O)O,–,inactive
CC(=O)/C=C/c1ccco1,-0.393%,–
CCOC(=O)c1ccc(O)c(O)c1,3.82% [at 42.5 µM],–
CC(C)(c1ccccc1)c1ccc(Nc2ccc(C(C)(C)c3ccccc3)cc2)cc1,–,inactive
C=CCOC(=O)/C=C\C(=O)OCC=C,2.29%,–
CCCC(=O)OC[C@@H](OC(=O)CCC)[C@@H](OC(=O)CCC)[C@H](Cn1c2nc(=O)[nH]c(=O)c-2nc2cc(C)c(C)cc21)OC(=O)CCC,0.381% [at 42.5 µM],–
CC(C)C(=O)c1c(C(C)C)nn2ccccc12,-2.31% [at 42.5 µM],–
CCCCCCCCOS(=O)(=O)O,0.637%,–
CC(=O)N[C@@H](CC(C)C)C(=O)O,8.22% [at 42.5 µM],–
C/C(CC(C)C)=N\O,-0.151%,–

SMILES,"activity change, negative = cytotoxicity",Potency
CC(=O)Nc1ccc(S(N)(=O)=O)cc1,0.0166%,–
CC(C)(C)C(=O)C(=O)O,0.833%,–
CC(C)=CCC/C(C)=C/C(=O)O,0.986%,–
CCCCCCOC(=O)CCC,-0.0339%,–
CCOc1ccc2c(c1)C(C)=CC(C)(C)N2,–,inactive
Nc1nnc(-c2cccc(Cl)c2Cl)c(N)n1,16.7% [at 42.5 µM],–
Cn1c(=O)cc(Oc2ccc(F)cc2F)c2cnc(NCC(C)(C)O)nc21,6.61%,–
NC(=O)Nc1nc2ccccc2[nH]1,3.06%,–
CCCCCCCCCCCCC,0.425%,–
COc1cc(C(=S)N2CCOCC2)ccc1O,-10.8% [at 42.5 µM],–
CNC1CCCN(c2c(F)cc3c(=O)c(C(=O)O)cn(C4CC4)c3c2OC)C1 (stereo not given),2.35% [at 42.5 µM],–
NC(=O)NNc1ccccc1,–,inactive
[O-]/[N+](=N\O)c1ccccc1,–,inactive
OCC(CO)(CBr)CBr,–,inactive
CCCCCCCC(=O)OCC(COC(=O)CCCCCCC)OC(=O)CCCCCCC,–,inactive
CCCCCCCCOC(=O)CCCCCCCCC(=O)OCCCCCCCC,2.05%,–
CN1C(CSCC(F)(F)F)Nc2cc(Cl)c(S(N)(=O)=O)cc2S1(=O)=O (stereo not given),-2.64% [at 42.5 µM],–
Cc1cnc(NC(=O)C2=C(O)c3ccccc3S(=O)(=O)N2C)s1,–,inactive
CCC1=C[C@@H]2CN(C1)Cc1c([nH]c3ccccc13)[C@@](C(=O)OC)(c1cc3c(cc1OC)N(C)[C@H]1[C@@](O)(C(=O)OC)[C@H](OC(C)=O)[C@]4(CC)C=CCN5CC[C@]31[C@@H]54)C2,2.47% [at 42.5 µM],–
CCCCCCCCCC[N+](C)(CCCCCCCCCC)CCC[Si](OC)(OC)OC,–,24.3 µM (active)
